Source: PubChem (National Center for Advancing Translational Sciences (NCATS))
Rows were chosen to be rich in hits. Some 11% of all compounds tested hit in one or more screens of this group.
IMPase cell inh: cell-permeable inhibitors of inositol monophosphatase (IMPase). inhibition (IP1 accumulation), % at 46.1 µM. 120,000 tested, under 10 active. AID 901. CHO-M1 cells, IP1 accumulation, HTRF TR-FRET ratio; active means well fitted curve in the direction sought with a large enough effect in the signal ratio, not every such curve was filed as active; inconclusive means small, poorly fitted or top-dose-only effect, or a change in a side signal; inactive means no such curve, though single readings can be large or run the other way; the % refers to the signal ratio;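 further: cells stimulated with carbachol in lithium chloride buffer; plate controls were DMSO basal wells for no effect and reference inhibitor wells for full effect; higher means more IMPase inhibition seen as more IP1 and lower FRET ratio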
Target sequence (P97697 whole entry, looked up): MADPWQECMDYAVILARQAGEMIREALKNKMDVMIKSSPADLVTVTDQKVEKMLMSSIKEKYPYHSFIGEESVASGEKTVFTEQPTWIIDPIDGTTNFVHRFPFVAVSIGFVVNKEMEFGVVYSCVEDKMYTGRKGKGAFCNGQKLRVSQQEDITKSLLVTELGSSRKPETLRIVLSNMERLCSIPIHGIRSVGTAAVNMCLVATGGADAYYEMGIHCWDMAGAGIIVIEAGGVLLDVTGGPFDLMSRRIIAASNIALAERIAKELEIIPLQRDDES
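CHO-M1, 2000 cells/well, cultured 16–30 h; cpd up to 46 uM; carbachol (50 uM solution, stimulation buffer w/ 50 mM LiCl, pH 7.4), 30 min 37C; IP-One TR-FRET, 10 min RT; Ex 320/Em 665, 620; Hill-fit AC50.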
ALOX12 inhib: blocks human 12-lipoxygenase activity | P18054 | purified 12-hLO, xylenol orange hydroperoxide absorbance | Potency, µM (highest dose often 57.1 µM), for the others: at the highest dose activity change, negative = inhibition, actives largely listed as inhibitors | 150,000 compounds, 0.12% hits; active means well fitted curve in the direction sought with a large enough effect; inconclusive means small, poorly fitted or top-dose-only effect, or another doubt; inactive means no such curve, though single readings can be large; an effect the other way counts as inactive or inconclusive; further: potency means the concentration at half of the fitted maximal effect; nearly all actives have a fitted effect of over 55% in size
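Purified human 12hLO (150 nM final) was preincubated with compounds for 15 min at room temperature in 25 mM Hepes pH 7.0, 0.01% Triton X-100, then reacted with 40 uM arachidonic acid for 30 min. Hydroperoxide was detected with ferrous iron/xylenol orange.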
HPGD inh: blocks human HPGD enzyme activity; AID 894; 150,000 compounds, 4.3% hits; Potency, µM, for inactives: top-dose activity change, negative = inhibition, hits mostly inhibitors; purified HPGD, NADH fluorescence kinetic, PGE2 substrate; P15428; further: potency means the concentration at half of the fitted maximal effect
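NADH formation kinetics: reaction with 30 uM PGE2 and 1 mM NAD+ (final), 20 nM enzyme, Tris-HCl pH 8 with Tween 20, after 15 min compound preincubation at room temperature. Fluorescence change, last versus first of five reads.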
IMPase Li cell: IMPase inhibition in cells with lithium potentiation. CHO-M1 cells, IP1 TR-FRET (IP-One), carbachol + lithium. Potency, µM (series often up to 59.4 µM), for inactives: at the highest dose activity, negative = IMPase inhibition, actives largely listed as inhibitors. 210,000 compounds, 0.35% hits; active means well fitted curve in the direction sought with a large enough effect; inconclusive means small, poorly fitted or top-dose-only effect, or another doubt; inactive means no such curve, though single readings can be large; an effect the other way counts as inactive or inconclusive;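 further: IP1 builds up when IMPase is blocked and the TR-FRET signal falls; potency means the concentration at half of the fitted maximal effect; plate controls were basal vehicle for no effect and high inhibitor control for full effect; nearly all actives have a fitted effect of over 50% in size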
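CHO-M1, 2000 cells/well, 16–30 h culture; cpd + low Li+, 30 min 37C; lysis with d2-IP1/Eu-anti-IP1 Ab, 10 min RT; TR-FRET 665/620 ratio and 620 channel; AC50 via Hill.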
PNC assembly inh: blocks assembly of the perinucleolar compartment. activity change (PNC), negative = inhibition, % at 10 µM. 140,000 compounds, 3.1% hits. PC3M PTB-GFP, PNC prevalence imaging, 16 h; active compounds read low;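 active means readout at or below -70, meaning at least 70% loss of cells showing the perinucleolar compartment, a nuclear body marking cancer cells; inconclusive means readout between -30 and a set limit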;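 further: plate controls were DMSO wells for no effect and camptothecin positive control wells for full effect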
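Read-out is percentage of cells bearing a perinucleolar compartment, from automated 20x imaging of fixed, Hoechst-stained PC3M PTB-GFP cells. Cells were seeded 4 h, then exposed 16 h to compound (23 nl of library stock) in duplicate plates.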
ALDH1A1 block: blocks purified human ALDH1A1 activity; Potency, µM (highest dose often 75.3 µM), without a hit: at the highest dose activity, negative = inhibition, actives largely listed as inhibitors; Purified ALDH1A1, NADH fluorescence, propionaldehyde substrate; P00352; 220,000 compounds, 7.3% hits;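 further: potency means the concentration at half of the fitted maximal effect; plate controls were no enzyme wells and a reference inhibitor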
Target sequence (P00352 whole entry, looked up): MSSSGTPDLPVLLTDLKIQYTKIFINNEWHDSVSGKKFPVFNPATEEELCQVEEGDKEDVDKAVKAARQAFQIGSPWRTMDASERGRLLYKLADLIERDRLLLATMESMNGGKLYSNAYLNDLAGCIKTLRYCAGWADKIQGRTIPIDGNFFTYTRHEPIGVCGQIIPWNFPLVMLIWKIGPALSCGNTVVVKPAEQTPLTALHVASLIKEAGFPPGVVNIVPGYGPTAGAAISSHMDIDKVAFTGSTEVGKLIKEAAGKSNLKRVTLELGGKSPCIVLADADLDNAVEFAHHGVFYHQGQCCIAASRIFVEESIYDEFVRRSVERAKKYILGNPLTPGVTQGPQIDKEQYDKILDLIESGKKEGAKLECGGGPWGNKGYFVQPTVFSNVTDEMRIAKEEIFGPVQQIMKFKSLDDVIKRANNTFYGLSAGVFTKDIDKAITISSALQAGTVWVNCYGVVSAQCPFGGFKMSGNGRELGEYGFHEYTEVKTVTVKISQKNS
The depositor's hits bear a star; ? = inconclusive; . = no result shown; [ ] = remark or other dose. Unless noted, the call rests on the fitted dose curve; in most records, active means well fitted inhibition curve with a large enough effect (not every such curve was filed as active); inconclusive means small, poorly fitted or top-dose-only effect, or another doubt; inactive means no such curve, though single readings can be large or run the other way. Unless noted, on the % scale 0 is the no-effect control and ±100 the full control effect.

SMILES	IMPase cell inh	ALOX12 inhib	HPGD inh	IMPase Li cell	PNC assembly inh	ALDH1A1 block
CCn1nc(C(=O)NNC(=O)COc2ccccc2C)c2ccccc2c1=O	.	-1%	-6%	-3%	-113*	7%
COC(=O)NC(c1ccccc1)c1c[nH]c2ccc(OC)cc12 (stereo unspecified)	.	.	-10%	2%	.	2%
COc1ccccc1OCC(=O)Sc1ccc(C)cc1	1	-28%	32µM*	1%[38.3 µM]	-19	-4%
C=CC[C@@H]1C=C[C@@H](O/N=C\[C@@H](OC)[C@H](C)/C=C\CC(=O)OC)[C@@H](CO)O1	.	.	.	.	.	2%[13.5 µM]
CCSC1=C(C#N)C2(CCCC2)C(C#N)=C(N)N1	-9	-7%	?	8%[38.3 µM]	-81*	?
CC(=O)Nc1ccc(-c2cc(-c3ccccc3)nc(-c3ccccc3)n2)cc1	.	-3%	?	8.9µM*	-5	?
Cc1[nH][nH]c(=O)c1C(c1c(C)[nH][nH]c1=O)c1cn(Cc2ccc(F)cc2)c2ccccc12	.	0%	-6%	14%	-29	1.4µM*
COc1cc2c(cc1OC)CN(c1ccc(-c3ccccc3OC)nn1)CC2	6	-5%	35µM*	12%[38.3 µM]	-17	-2%
CCCc1cc2c(=O)c(-c3cscn3)c(C(=O)OCC)oc2cc1O	.	.	.	16%	.	?
O=S(=O)(c1ccc(Cl)cc1)N(CCCN1CCOCC1)Cc1cccs1	.	.	.	6%	.	13µM*
Fc1ccc(-c2n[nH]c(=S)c3ccccc23)cc1	.	.	.	-9%	.	4µM*
COc1cccc(-c2ccc3c(N)c(C(=O)c4ccc(F)cc4)sc3n2)c1	-13	.	.	.	.	.
COc1cccc(/C=C2\SC(=S)N(CC3CCCO3)C2=O)c1 (stereo unspecified)	.	-1%	-20%	1%	-19	3.2µM*
Cc1cc(C)c2c3c(sc2n1)C1(CCSCC1)C(C#N)=C(N)O3	3	-1%	-17%	23%	-25	25µM*
CCc1ccc(NC(=O)c2cc(C)on2)cc1	-2	-2%	-7%	-14%[38.3 µM]	-22	1%
COc1nc(N/N=C/c2ccc(-c3ccccc3[N+](=O)[O-])o2)nc(N2CCOCC2)n1	.	1%	-14%	24%	-5	8.9µM*
CCn1cc(CNC(=S)Nc2cccc3ccccc23)cn1	.	.	.	2%	.	6.3µM*
O=C(CCCCCNC(=O)c1ccccc1Br)N=Nc1c(O)[nH]c2ccccc12	.	.	.	1%	.	?
CCc1nc(SCC(=O)N2CCN(C(=O)c3ccco3)CC2)c2c3c(sc2n1)CCCC3	11	-7%	-27%	-1%[38.3 µM]	-22	28µM*
O=C(NCCO)c1ccc(CSc2nc3ccccc3[nH]2)cc1	.	-2%	25µM*	-5%	-26	1%
Cc1ccnc(SCC(=O)N2CCc3ccccc3C2)n1	.	.	.	2%	.	18µM*
CCOC(=O)c1cc(-c2ccccc2)n(CC(=O)O)c1C	1	4%	25µM*	24%[38.3 µM]	-30	?
COc1cccc2c1C(=O)c1c(O)c3c(c(O)c1C2=O)C[C@@](O)(C(=O)CO)C[C@@H]3OC1C[C@@H](N)[C@H](O)[C@H](C)O1 (stereo partly specified)	.	4%[0.00818 µM]	-6%	17%	.	-12%
COC(=O)[C@@]1(Cc2ccc(OC)cc2)[C@H]2c3cc(C(=O)N4CCCC4)n(Cc4cc(F)c(F)c(F)c4)c3C[C@H]2CN1C(=O)c1ccccc1	.	-7%	-13%	3%	.	-3%
CCOCCCn1c(=N)c(C(=O)NC2CCCCC2)cc2c(=O)n3ccccc3nc21	1	.	.	.	.	.
SMILES	IMPase cell inh	ALOX12 inhib	HPGD inh	IMPase Li cell	PNC assembly inh	ALDH1A1 block
CCOC(=O)c1sc(NC(=O)OC)c(C(=O)OC)c1C	.	.	.	8%	.	2%
Nc1sc2c(c1C(=O)NCCc1ccccc1)CCC2	.	.	.	5%	.	20µM*
CCOC(=O)c1sc(NC(=O)CCN2C(=O)c3ccccc3C2=O)c(C(=O)OCC)c1C	.	-4%	-5%	-4%	41	?
NC[C@](O)(CS(=O)(=O)O)c1ccc(Cl)cc1	-2	-5%	-10%	20%	.	6%
Cc1cccc(-n2nnnc2-c2cnccc2C(F)(F)F)c1C	.	.	.	.	.	16µM*
O=C(c1ccco1)N1CCN(C2CCCC2)CC1	2	-1%	-14%	-4%	-101*	-7%
CC(C)(C)C1CCc2c(sc(NC(=O)C3CC=CCC3C(=O)O)c2C#N)C1 (stereo unspecified)	.	-2%	16µM*	1%	?	7.1µM*
Cc1ccc(O)c(C(=O)c2cnn(C(=O)Cc3csc(C)n3)c2)c1	-5	-20%	-12%	6%[38.3 µM]	8	1.1µM*
Cc1nn(-c2ccccc2)c(Cl)c1/C=C(\C#N)C(=O)NC(C)C	.	-4%	-26%	19%	-25	14µM*
COc1ccc(S(=O)(=O)N2CCc3ccccc32)cc1C(=O)OCc1c(C)noc1C	9	-6%	-18%	17%[38.3 µM]	?	3.2µM*
O=C1c2sc3nc4n(c(=O)c3c2CCC1Br)CCCCC4 (stereo unspecified)	-5	-3%	13µM*	-2%[38.3 µM]	2	8.9µM*
O=C(O)/C=C\C(=O)Nc1cccc2c1-c1ccccc1C2=O	.	-1%[11.4 µM]	-18%	-5%	.	1%[13.5 µM]
O=C(/C=C/c1ccccc1)OC1CC(O)C2(O)C=CO[C@@H](OC3OC(CO)C(O)C(O)C3O)C12 (stereo partly specified)	.	-7%	-15%	4%	.	-2%
COc1ccc2c(c1)[C@]1(C)CCC(=O)C[C@H]1CC2	.	7%	-12%	-2%	.	2.8µM*
Cc1ccc(O)c(-c2cc(-c3ccccc3C)[nH]n2)c1	12	-21%	22µM*	28%[38.3 µM]	23	6%
CSC1=NC(C)(C)C=C(/C=C/c2ccc(Cl)cc2Cl)N1	.	.	.	7%	.	-13%
CCOC(=O)c1cncc(C#CCO)c1	.	.	.	.	.	2%
Nc1c(Br)cc2oc(-c3ccccc3)nc2c1Br	1	0%	-4%	-4%	?	7%
CC1(C)Cc2nc3sc4c(=O)n(Cc5ccccc5)cnc4c3cc2CS1	.	0%	?	-2%	?	?
